Shown are actives, neighbours in structure and some others; about 2.9% of the full set was active somewhere.
PAFAH2 FP inh = PAFAH2 enzyme inhibitors, primary screen, biochemical, fluorescence polarization, human; Platelet-activating factor acetylhydrolase 2, cytoplasmic (Homo sapiens), Q99487; recombinant PAFAH2, FP-rhodamine activity probe; inhibition, % at 3.39 µM; actives 0.99% (n = 340,000);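 active means inhibition above the mean over all tested compounds plus 3 SD, cut at about 30% in these data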;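 further: inhibitors block probe labeling of enzyme so polarization drops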
PME-1 primary = PME-1 inhibitors via competitive probe labeling, primary screen, biochemical, fluorescence polarization, FP-Rh probe, HTS; inhibition, % at 5.9 µM; actives 0.53% (n = 320,000); recombinant PME-1; Protein phosphatase methylesterase 1 (Homo sapiens), Q9Y570;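 active means inhibition above the campaign mean of all compounds plus 3 SD, cut at about 26% in these data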;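 further: competitive labeling of PME-1 active site by serine hydrolase directed probe; inhibitors block probe labeling so polarization falls and inhibition rises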
Target sequence (Q9Y570 whole entry, looked up): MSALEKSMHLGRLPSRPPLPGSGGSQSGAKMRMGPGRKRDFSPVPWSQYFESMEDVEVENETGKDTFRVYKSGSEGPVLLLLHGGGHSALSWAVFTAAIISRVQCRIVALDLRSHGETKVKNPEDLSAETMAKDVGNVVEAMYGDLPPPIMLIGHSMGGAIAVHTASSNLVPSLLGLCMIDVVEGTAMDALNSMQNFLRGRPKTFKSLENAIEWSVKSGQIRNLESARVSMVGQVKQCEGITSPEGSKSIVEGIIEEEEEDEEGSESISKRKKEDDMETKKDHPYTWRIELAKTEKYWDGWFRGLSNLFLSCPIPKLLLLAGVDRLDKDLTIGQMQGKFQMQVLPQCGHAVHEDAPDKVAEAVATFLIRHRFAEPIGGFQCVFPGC
pPAFAH FP inh = pPAFAH enzyme inhibitors, primary screen, biochemical, fluorescence polarization, human. Platelet-activating factor acetylhydrolase (Homo sapiens), Q13093. recombinant pPAFAH, FP-rhodamine probe fluorescence polarization. inhibition, % at 3.39 µM. actives 1.5% (n = 330,000). AID 463082, 2010;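 active means inhibition above the mean inhibition across the screen plus 3 SD, cut at about 25% in these data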;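 further: inhibitors block binding of the rhodamine activity-based probe so polarization drops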
PAFAH1B2 inh = PAFAH1B2 enzyme inhibitors, primary screen, biochemical, fluorescence polarization, human; Platelet-activating factor acetylhydrolase IB subunit alpha2 (Homo sapiens), P68402; recombinant PAFAH1B2, FP-rhodamine activity probe; inhibition, % at 3.39 µM; actives 1.2% (n = 340,000);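 active means inhibition above the mean of all tested compounds plus 3 SD, cut at about 24% in these data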
Target sequence (P68402 whole entry, looked up): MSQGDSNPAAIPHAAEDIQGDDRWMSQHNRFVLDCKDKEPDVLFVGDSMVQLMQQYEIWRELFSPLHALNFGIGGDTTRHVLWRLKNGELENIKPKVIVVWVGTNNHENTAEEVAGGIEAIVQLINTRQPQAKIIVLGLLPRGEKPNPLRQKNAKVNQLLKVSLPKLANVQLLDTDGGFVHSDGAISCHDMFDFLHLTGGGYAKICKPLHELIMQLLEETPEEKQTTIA
PAFAH1B3 inh = PAFAH1B3 enzyme inhibitors, primary screen, biochemical, fluorescence polarization, human | Platelet-activating factor acetylhydrolase IB subunit alpha1 (Homo sapiens), Q15102 | recombinant PAFAH1B3, FP-rhodamine probe | inhibition, % at 3.39 µM | actives 0.28% (n = 340,000);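 active means inhibition above the screen-wide average of all tested compounds plus 3 SD, cut at about 25% in these data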
Fam108B counter = mouse Fam108B serine hydrolase inhibitors, primary screen, counter-screen for RBBP9 inhibitor project, biochemical, fluorescence polarization. recombinant Fam108B, FP-Rh probe fluorescence polarization. inhibition, % at 9.51 µM. actives 0.33% (n = 300,000). AID 1947, 2009;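 active means inhibition above the screen mean inhibition plus 3 SD, computed separately per campaign, cut at about 18% in these data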;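 further: inhibitors lower polarization as less probe binds the enzyme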
Of the large screens only hits and unclear results are named; the others gave an inactive call.

CC(NC(=O)CSc1ncccc1C(=O)O)C1CC2CCC1C2 (stereo not drawn)	PAFAH1B2 inh 29
Cc1noc(NS(=O)(=O)c2ccc(NC(=O)CSc3nc4ccccc4s3)cc2)c1C	PAFAH1B2 inh 28
O=C(OCC(=O)N1CCc2ccccc2C1)c1cccc([N+](=O)[O-])c1	none
Cc1cc(O)c(/C=N/Nc2ccccc2)c(=O)o1	none
CCCc1cc(=O)oc2cc(C)cc(O)c12	none
CCN(CC)CCn1c(SCC(=O)Nc2ccc3c(c2)CCC3)nc2ccccc2c1=O	PAFAH1B2 inh 25 (no result: Fam108B counter)
COc1cc(S(=O)(=O)Nc2ccccn2)ccc1F	none
Cc1ccc(C)c(S(=O)(=O)N2CCN(C(=O)c3ccc(N4CCCC4)c([N+](=O)[O-])c3)CC2)c1	pPAFAH FP inh 25
CCOc1ccccc1NC(=O)CSc1nc2c(c(=O)n(C)c(=O)n2C)n1C	none
O=S(=O)(O)c1cc(O)c2cc(Nc3ccccc3)ccc2c1	PAFAH2 FP inh 42, PAFAH1B2 inh 26, PAFAH1B3 inh 43 (no result: PME-1 primary, pPAFAH FP inh, Fam108B counter)
O=C(O)c1ccc2c(c1)C(=O)/C(=C/c1ccccc1)C2=O	pPAFAH FP inh 27.4, PAFAH1B3 inh 39.3
COc1ccc(C2Nc3cccc4cccc(c34)N2)cc1	none
Cc1nn(C(=O)c2ccco2)c(C)c1Sc1ccc(Br)cc1	none
CN(CCOc1ccccc1)CC(=O)Nc1ccc(Cl)cc1[N+](=O)[O-]	none
Nc1ccc(O)c(-c2nc3ccccc3s2)c1	pPAFAH FP inh 34
CCc1ccc(OCC(=O)NNC(=S)NC(=O)C2CC2)c(Br)c1	none (no result: PME-1 primary, pPAFAH FP inh, Fam108B counter)
O=C(Nc1cccc(S(=O)(=O)N2CCCCCC2)c1)C1CCN(C(=O)c2ccc(Cl)cc2)CC1	none
Cc1nn(-c2ccccc2)c2nc(N)c(C#N)c(-c3ccc(O)c(O)c3)c12	pPAFAH FP inh 31, PAFAH1B3 inh 32
OC(c1ccc(Cl)cc1)c1nnc(-c2ccccc2)o1 (stereo not drawn)	PAFAH1B2 inh 24.5
NC(=O)NCCCC(=O)NCC(c1ccccc1Cl)c1c[nH]c2ccccc12 (stereo not drawn)	none
O=C(NCCN1CCOCC1)c1cccc(S(=O)(=O)Nc2ccc(Br)cc2)c1	pPAFAH FP inh 33.7 (no result: Fam108B counter)
O=C1CN(C(=O)COc2ccc(Cl)cc2Cl)c2ccccc2N1	none
O=C(O)c1ccccc1NS(=O)(=O)c1ccc2ccccc2c1	none
O=S(=O)(Nc1cccc(-c2ccc(N3CCCCCC3)nn2)c1)c1ccccc1Cl	pPAFAH FP inh 29.3
COc1cc(-c2c(C#N)c(N)nc3c2c(C)nn3-c2ccc(C)c(C)c2)cc(OC)c1OC	none
C=CCn1c(SCC(=O)O)nnc1-c1cccc(Cl)c1	none
CC(C)(C)c1ccc(OCC(=O)NNC(=O)Nc2ccccc2)cc1	pPAFAH FP inh 29.5, PAFAH1B2 inh 38.6
CNC(=O)c1ccc(-c2sc3nc(N4CCOCC4)c4c(c3c2N)CCCC4)o1	pPAFAH FP inh 27.0
COC(=O)[C@@H](Cc1ccc(O)cc1)NC(=O)[C@H]1CCC(=O)N1C(=O)OCc1ccccc1	none
COc1ccc(NC(=O)COc2coc(CN3CCc4ccccc4C3)cc2=O)cc1	none
CCc1ccccc1N1CSC2=C(C#N)C(c3cc(OC)c(OC)cc3OC)CC(=O)N2C1 (stereo not drawn)	pPAFAH FP inh 25
CN1CCC(OC(=O)c2ccccc2)CC1	Fam108B counter 26
CCN(CC)C(=O)c1csc(Nc2cccc3ccccc23)n1	PME-1 primary 37
Cc1cccc(Oc2nc(CN3CCOCC3)nc3sc4c(c23)CCCC4)c1	pPAFAH FP inh 31
O=c1cc(O)nc(SCc2ccc(Cl)cc2)[nH]1	PAFAH1B2 inh 56
O=C(NCC1CCCCC1)c1cc(Br)ccc1Cl	none
Clc1nc(CN2CCOCC2)nc2sc3c(c12)CCC3	none
CC(Oc1ccccc1F)C(=O)NNC(=O)CCS(=O)(=O)c1ccccc1Cl (stereo not drawn)	none
CCOC(=O)Cc1csc(NC(=O)CN2CCN(c3ccccc3)CC2)n1	none
CCOc1ccc(N=Nc2c(=O)[nH]n3c(=O)cc(C)[nH]c23)cc1	none
COc1ccc(S(=O)(=O)N2c3ccc(F)cc3CCC2C)cc1 (stereo not drawn)	PAFAH1B2 inh 26.9
O=C(NCCCN1CCOCC1)c1cccc(S(=O)(=O)Nc2ccc(F)cc2)c1	pPAFAH FP inh 27.0 (no result: Fam108B counter)
COc1cc(CNC(=O)CCCC/C=C/C(C)C)ccc1O	pPAFAH FP inh 25
Cc1ccc(S(=O)(=O)N2CCCCC2)cc1NS(=O)(=O)c1cccc(C(=O)O)c1	none
COc1ccc(C(=O)Nc2nc(CC(=O)NCCc3ccccc3OC)cs2)cc1	none
CNC(=O)c1ccc(-c2sc3nc(N4CCOCC4)c4c(c3c2N)CC(C)(C)OC4)o1	none
Cc1ccc(S(=O)(=O)N(C)C)cc1NC(=O)COC(=O)CCC1CCCCC1	pPAFAH FP inh 33.3
Cc1ccccc1SCC(=O)NCC(c1ccc(F)cc1)N1CCOCC1 (stereo not drawn)	none (no result: PME-1 primary, Fam108B counter)
Cc1oc(-c2cccc(Cl)c2)nc1CSc1nc2c(c(=O)[nH]1)CCC2	none
O=C(CCNC(=O)c1ccc(Cl)cc1)NCc1cccc(C(F)(F)F)c1	PAFAH1B2 inh 25.3
COc1ccccc1N1CCN(C(=O)NC23CC4CC(CC(C4)C2)C3)CC1	none
CC1CCCC(NC(=O)COC(=O)c2ccc(Br)o2)C1C (stereo not drawn)	none (no result: PME-1 primary, Fam108B counter)
CCn1c(=O)c2c(n3cnnc13)-c1ccccc1CC21CCCCC1	PAFAH1B2 inh 26
CSc1ccccc1NC(=O)COC(=O)c1ccc(-n2nc(C)cc2C)cc1	PAFAH2 FP inh 59, pPAFAH FP inh 25 (no result: PME-1 primary, Fam108B counter)
CC(=O)C1=C(O)C(=O)N(c2cc(C(C)(C)C)on2)C1c1ccc(C(C)C)cc1 (stereo not drawn)	none
CN1CCc2c(sc(NC(=O)CS(=O)(=O)c3ccc(F)cc3)c2C(N)=O)C1	none
O=C(O)c1[nH]c2ccccc2c1NS(=O)(=O)c1ccc(F)cc1	PAFAH1B2 inh 24
Cc1ccc(NC(=O)c2cc(S(=O)(=O)N(C)C)ccc2N2CCCC2)cc1S(=O)(=O)N(C)C	none
O=C(Nc1nnc(SCCN2CCOCC2)s1)C1CC(=O)N(c2ccc(F)cc2)C1 (stereo not drawn)	none
Cc1ccc(C)c(NC(=O)COC(=O)c2cc3ccccc3oc2=O)c1	PME-1 primary 27 (no result: Fam108B counter)
O=[N+]([O-])c1ccc(/C=N/Nc2nc(NCc3ccccc3)nc(N3CCOCC3)n2)cc1	none
Cc1cccc(OCC(=O)NCC(=O)N/N=C/c2cc(Br)cc(Br)c2O)c1	PAFAH1B2 inh 34.0

Source: PubChem BioAssay
